Here are results for 40 compounds from ChEMBL document CHEMBL1157539, “Thousands of chemical starting points for antimalarial lead identification” (Nature, 2010).

For the first experiment, the system named is Plasmodium falciparum. Description: GSK_TCMDC: Inhibition of Plasmodium falciparum Dd2 in whole red blood cells, using parasite LDH activity as an index of growth. Test compounds present at 2uM. The experiment is classed as functional.
On to `Cc1cc2[nH]c(-c3ccc(C(=O)NCCCN4CCN(c5cccc(Cl)c5)CC4)s3)nc2cc1Cl`, for which the Inhibition (commonly how much of the control response was suppressed) amounted to 93%.
The same measure, in the same setting: the result for `OC(COc1ccccc1-c1nc2ccccc2o1)CN1CCCN(CCc2ccccc2)CC1` (stereo not given) reads 2%.
Compound `O=C(O)C(F)(F)F.c1ccc(CNCc2ccc(-c3ccc(-c4nc5ccccc5[nH]4)cc3)cc2)cc1` came in with an Inhibition of 93%.
On the same count and under the same terms, the figure for `N#Cc1cccc(Nc2ncc3c(-c4cccc(NC(=O)Cc5cccc(Cl)c5)c4)c[nH]c3n2)c1.O=C(O)C(F)(F)F` is 95%.
Same read-out and setting: the result for `Cn1nc(-c2ccc(CNC3CCc4ccccc43)cc2)c2cnc(NCCCN3CCCC3)nc21` (stereo not given) reads 22%.

Another experiment has as its system HepG2. Description: GSK_TCMDC: Percent inhibition of human HepG2 cell line. Test compounds present at 10uM. The experiment is classed as functional.
`COc1ccc(CNC2CCN(C)CC2)cc1-c1ccc(S(=O)(=O)NCc2ccccc2)c(F)c1.O=C(O)C(F)(F)F` came in with an Inhibition of 53%.
In turn, `Cc1cc(Cl)ccc1OC(C)C(=O)N1CCc2ccccc21` (stereo not given) showed an Inhibition of 8%.
In turn, `CCOC(=O)c1cnc2c(OC)cc(OC)c(Cl)c2c1Nc1cccc(C)c1` registered an Inhibition of 0%.
On the same count and under the same terms, the result for `Cc1ccc(NC(=S)NC2CCN(CCCCCNC(=O)/C=C/c3ccc(Cl)c(Cl)c3)CC2)cc1Cl` reads 45%.
Take `CS(=O)(=O)CCNC(=O)c1ccc(-c2cc3c(Nc4ccc5c(cnn5Cc5ccccc5)c4)ncnc3cn2)o1.Cl`: the Inhibition is 6%.
Still for that read-out and setting: the figure for `CN(Cc1ccc(-c2ccc(C(F)(F)F)cc2)cc1)C(=O)Cn1c(CCc2cccc(F)c2F)cc(=O)c2ccc(OCC3CCCN3C)cc21.O=C(O)C(O)C(O)C(=O)O` (stereo not given) is 100%; for `Cc1cc(C(=O)Nc2ccc3c(c2)CCN3C2CCN(Cc3ccc(F)cc3Cl)C2)no1` (stereo not given) it is 7%.
The same measure, in the same setting: the figure for `CN(C)CCOc1ccc(-n2c(-c3nonc3N)nc3cncc(-c4ccc(F)cc4)c32)cc1` is 10%; for `COC(=O)Nc1cc(C(F)(F)F)ccc1N1CCCC(NS(=O)(=O)c2ccc(C(C)(C)C)cc2)C1` (stereo not given) it is 0%; for `FC(F)(F)c1ccc2[nH]c(-c3cccc(-c4ccc(CNCCN5CCNCC5)cc4)c3)nc2c1.O=C(O)C(F)(F)F` it is 17%.
The same measure, in the same setting: the result for `COc1ccc(C(C)Nc2nc(N)c3cc(OC)c(OC)cc3n2)cc1.Cl` (stereo not given) reads 23%.
In turn, `COc1ccc(CNCc2ccc(F)cc2)cc1-c1ccc(S(=O)(=O)NCCN2CCCC2)c(C)c1.O=C(O)C(F)(F)F` yielded an Inhibition of 55%.
Same read-out and setting: the figure for `CC(C)Oc1ccccc1-c1csc(C(=O)NCC2CCN(Cc3ccc(C(C)(C)C)cc3)C2)c1.O=C(O)C(F)(F)F` (stereo not given) is 59%; for `Nc1nc(N)c2cc(NC(=O)c3ccc(Cl)c(Cl)c3)ccc2n1` it is 100%.
`CN1CCCN(Cc2ccc(-c3ccc(NS(=O)(=O)c4cccc5cccnc45)cc3)cc2)CC1.O=C(O)C(F)(F)F` showed an Inhibition of 35%.
Still for that read-out and setting: the result for `CC1CN(c2cccc3c2nc(-c2cncc(C#N)c2)n3CCNCc2ccccc2)CC(C)O1.O=C(O)C(F)(F)F` (stereo not given) reads 0%.
Consider `O=C(Nc1cccc(-c2nn3ncccc3c2-c2ccnc(Nc3cccc(-c4cnco4)c3)n2)c1)c1c(F)cccc1F`, for which the Inhibition is on record as 96%.
Same read-out and setting: the figure for `CC1CCCCC1N(C)C1CCN(CCCNC(=O)C=Cc2ccc(Cl)cc2Cl)CC1` (stereo not given) is 53%.
On the same count and under the same terms, the result for `O=C(Nc1ccc(-c2ccccc2)cc1)Nc1cccc(Cn2nc(Cl)c(N3CCCNCC3)cc2=O)c1.O=C(O)C(F)(F)F` reads 13%.
On the same count and under the same terms, the result for `CCCOc1ccc(C=C(CC(=O)O)c2nc3ccccc3s2)cc1OCC` reads 7%; that for `Cl.Fc1ccccc1COc1ccc(Nc2ncnc3ccc(-c4nnc(C(F)(F)F)o4)cc23)cc1Cl`, 7%; that for `C[C@H](NC(=O)[C@H](CCCCNC(=O)OC(C)(C)C)NC(=O)OC(C)(C)c1ccc(-c2ccccc2)cc1)C(=O)OCc1ccccc1`, 4%.
For `COc1ccc(C(=O)C2CCN(CCCCNC(=O)c3ccc(NC(=O)c4cc(Cl)cc(Cl)c4)cc3)CC2)cc1`, the Inhibition was determined as 35%.
Still for that read-out and setting: the result for `CCOc1c(Br)cc(Cl)cc1CNCCCNc1nc2ccccc2[nH]1.Cl` reads 27%.
Same read-out and setting: the result for `COc1ccc2nccc([C@@H](O)CN3CCC(NCc4nc5cc(F)cc(F)c5[nH]4)CC3)c2c1.O=C(O)C(=O)O` reads 19%; that for `CCc1ccc(NC(=O)c2ccc(CN3CCCN(Cc4cccc(C)c4)CC3)cc2)cc1.O=C(O)C(F)(F)F`, 53%; that for `Cc1cc(N)c2cc(NC(=O)c3ccc4ccccc4c3)ccc2n1.Cl`, 33%.
`O=C(CCc1c[nH]cn1)Nc1cccc(-c2ccc(-c3nc4ccccc4[nH]3)cc2)c1` gave an Inhibition of 24%.
Same read-out and setting: the figure for `CC(=O)O.CCC[C@@H]([C@@H](CC1CCCCC1)C(=O)N[C@H](C(=O)Nc1nccc(N)n1)C(C)(C)C)N(O)C=O` is 25%.
The same measure, in the same setting: the result for `Cc1ccc(CN2CCN(Cc3cccc(NC(=O)c4ccc5ccccc5c4)c3)CC2)cc1C.O=C(O)C(F)(F)F` reads 62%; that for `O=C(NC1CCN(Cc2ccccc2)CC1)c1cc(-c2ccncc2)nc2ccc(Cl)cc12`, 17%.
Same read-out and setting: the figure for `CN(C)c1cccc(-c2cnc3ccc(NCc4cccc(Cl)c4)nn23)c1` is 11%; for `Cc1cc(Nc2ccc(OCc3ccccc3Cl)cc2)c2cc(Cl)ccc2n1.Cl` it is 33%; for `COc1cc2nc(C)nc(Nc3ccc(Cc4ccccc4)cc3)c2cc1OC.Cl` it is 16%.
On to `CC(C)C(C(=O)Nc1ccc(S(=O)(=O)N(C)C)cc1)c1ccc(Cl)cc1` (stereo not given), for which the Inhibition worked out at 27%.
The same measure, in the same setting: the figure for `Cc1cc2[nH]c(-c3ccc(C(=O)NCCCN4CCN(c5cccc(Cl)c5)CC4)s3)nc2cc1Cl` is 7%; for `OC(COc1ccccc1-c1nc2ccccc2o1)CN1CCCN(CCc2ccccc2)CC1` (stereo not given) it is 39%; for `O=C(O)C(F)(F)F.c1ccc(CNCc2ccc(-c3ccc(-c4nc5ccccc5[nH]4)cc3)cc2)cc1` it is 32%.
Still for that read-out and setting: the result for `N#Cc1cccc(Nc2ncc3c(-c4cccc(NC(=O)Cc5cccc(Cl)c5)c4)c[nH]c3n2)c1.O=C(O)C(F)(F)F` reads 0%; that for `Cn1nc(-c2ccc(CNC3CCc4ccccc43)cc2)c2cnc(NCCCN3CCCC3)nc21` (stereo not given), 27%.
